Bioassay records from PubChem BioAssay.
PTK2B oligo ant = antagonists of Pyk2 self-association, primary screen, Q293 cells, FERM NanoBiT luminescence, HTS | active compounds read low | z-score (the deposit names both 25 µM and 10 µM) | 99,000 tested, 0.83% active;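 active = Z-score of -3 or lower, scaled per plate to the spread of control and sample wells; inactive = z-score above -3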;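 also: negative z-score means lost luminescence so less FERM oligomerization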
CYP2C19 activ = human CYP2C19 activators, primary screen, biochemical, luminescence. Cytochrome P450 2C19 (Homo sapiens), P33261. recombinant CYP2C19, luciferin-H EGE luminescence; active compounds read high; 0 = fully inhibited enzyme, 1 = untreated enzyme. activation factor at 5 µM. 96,000 tested, under 10 active;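 active = activation factor of at least 2 at 5 µM in the primary screen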
CYP2C19 inhib = blockers of cytochrome P450 2C19 activity – biochemical, luminescence, ADME assay, primary screen; P33261; CYP2C19 Supersomes, luciferin-H EGE luminescence, 30 min; inhibition, % at 5 µM; 96,000 tested, 21% active; AID 778, 2007;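 active = CYP2C19 inhibition above a set limit at 5 µM in the primary screen, cut at about 50% in these data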
CYP2C9 inh = blockers of cytochrome P450 2C9 activity – biochemical, luminescence, ADME assay, primary screen | 96,000 tested, 20% active | CYP2C9 Supersomes, luciferin-H conversion | inhibition, % at 5 µM | P11712 | AID 777, 2007;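 active = blocking of liver enzyme CYP2C9 beyond about 50% at 5 µM, limit read from the data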
Cav32 inh = Cav3.2 calcium influx blockers – cell-based, Fluo-4 calcium fluorescence, FDSS, MLSMR library, primary screen. Cav3.2-expressing cells; active compounds read low. 100,000 tested, 4% active. Voltage-dependent T-type calcium channel subunit alpha-1H (Homo sapiens), O95180. B-score at 10 µM. AID 449739, 2010;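 active = single-dose well whose peak fluorescence ratio is a statistical outlier from its plate by either plate-standardised score or position-corrected B-score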
CYP2C9 act = human CYP2C9 activators, primary screen, biochemical, luminescence | AID 1024, 2008 | Cytochrome P450 2C9 (Homo sapiens), P11712 | 96,000 tested, 1.4% active | recombinant CYP2C9, luciferin-H conversion; active compounds read high; factor 1 = untreated enzyme, 0 = blocked | activation factor at 5 µM;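 active = activation factor of 2 or more for CYP2C9 at a 5 µM dose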
Of the large screens only hits and unclear results are named; the others gave an inactive call. Rows were chosen to be rich in hits. Some 27% of all compounds tested hit in one or more screens of this group.

O=C(N/C(=C/c1ccco1)C(=O)N1CCCCC1)c1cccs1	none
CCOC(=O)c1ccc(NC(=O)CC2C(=O)N(c3ccccc3)C(=O)N2CCCOC)cc1 (centres undefined)	CYP2C19 inhib 91.6, CYP2C9 inh 78.7
CC(=O)NCCN1C(=O)C2C3c4ccccc4C(c4ccccc43)C2C1=O (centres undefined)	none
Cc1nn(Cc2ccccc2)c(N)c1-c1ccccc1	CYP2C19 inhib 63
O=C(c1ccccc1)N1CCN(c2ccccc2F)CC1	CYP2C19 inhib 93.4, CYP2C9 inh 65.6
CCC(C)C(NC(=O)OC(C)(C)C)C(=O)NC(Cc1ccccc1)C(=O)OC (centres undefined)	none
CCCC1CCC(C(=O)Nn2cnc3ccccc3c2=O)CC1 (centres undefined)	CYP2C19 inhib 58.3, CYP2C9 inh 56.5
Cc1cccc(CSc2nnc(-c3cccs3)n2Cc2ccco2)c1	CYP2C19 inhib 69, CYP2C9 inh 53, Cav32 inh -5.5
CCC(c1nnc(SCC(=O)NC23CC4CC(CC(C4)C2)C3)o1)N(C)C (centres undefined)	none
Cc1ccc(NC(=O)c2ccco2)cc1NC(=O)CSc1nnc(-c2cccs2)n1C	none (no result: Cav32 inh)
COc1ccc2nc(SCC(=O)Nc3ccc4sc(C)nc4c3)c(C#N)cc2c1	none
COC(=O)CC1=C(C(=O)OC)C(c2ccncc2)C(C#N)=C(N)O1 (centres undefined)	CYP2C19 inhib 79.5, CYP2C9 inh 80.3
Cc1nc2ccc(S(=O)(=O)NC(C(=O)NC3CCCC3)C(C)C)cc2s1 (centres undefined)	none (no result: PTK2B oligo ant)
COc1ccccc1C(=O)OCc1c(F)cccc1Cl	CYP2C19 inhib 73, Cav32 inh -1.9, CYP2C9 act 3.4
CCS(=O)(=O)NCCc1cc2ccc(C)cc2[nH]c1=O	none
O=C(CN1C(=O)NC2(CCOc3ccccc32)C1=O)Nc1ccc2c(c1)OCCO2 (centres undefined)	CYP2C9 inh 50.1
COc1ccc(N(C(=O)COc2ccccc2)C2C=CS(=O)(=O)C2)cc1 (centres undefined)	none
Cc1ccc(N(CC(=O)NCc2ccc3c(c2)OCO3)S(=O)(=O)c2c(C)noc2C)cc1	CYP2C19 inhib 98, CYP2C9 inh 57 (no result: PTK2B oligo ant)
COc1ccc(CN2CCCCC2C)c(C)c1C (centres undefined)	none
CCOc1cc(C(=O)Nc2ccccc2N2CCN(S(C)(=O)=O)CC2)cc(OCC)c1OCC	none
Cc1ccc2[nH]c(=O)c(CN(Cc3ccccc3Cl)C(=O)N3CCOCC3)cc2c1	CYP2C19 inhib 82.4, CYP2C9 inh 71.7
CCOC(=O)N1CCN(C(=O)CNCc2cccs2)CC1	none
CC(=O)c1cc(C#N)c(SCc2ccccc2C#N)nc1C	none (no result: CYP2C19 activ, CYP2C19 inhib, CYP2C9 inh, CYP2C9 act)
CC1(C(=O)NC2CCCCCC2)CCC(=O)N1Cc1ccc2c(c1)OCO2 (centres undefined)	none
COC(=O)C1=C(C)NC(C)=C(C(=O)OC)C1/C=C/c1ccccc1	CYP2C9 inh 55.2
O=C(NCCCn1ccnc1)c1cnn2c1NC(c1ccccc1)CC2C(F)(F)F (centres undefined)	CYP2C19 inhib 84.9, CYP2C9 inh 97.4
O=C(O)c1cccc(S(=O)(=O)N2CCSCC2)c1	none
CCCN(CCC)S(=O)(=O)c1ccc(C(=O)N2CCCc3ccccc32)cc1	CYP2C9 inh 86
Clc1ccc(Sc2oc(/C=N/n3cnnc3)cc2Br)cc1	CYP2C19 inhib 91
CCCc1[nH]nc2c1C(c1ccccc1OC)C(C#N)=C(N)O2 (centres undefined)	none
CC(C)(C)c1csc(NC(=O)CSc2nc3ccccc3c(=O)[nH]2)n1	CYP2C19 inhib 67, CYP2C9 inh 94
COc1ccc2nc(NC(=O)CSC3=NCCS3)sc2c1	CYP2C19 inhib 64
Fc1ccc(C(c2nnnn2Cc2cccs2)N2CCN(C3CCCCC3)CC2)cc1 (centres undefined)	CYP2C19 inhib 86.0
COc1ccccc1N(Cc1cc2cccc(C)c2[nH]c1=O)C(=O)C(C)C	none
CN1C(=O)C(O)(c2sc(N)nc2-c2ccccc2)c2ccccc21 (centres undefined)	none
CC(C(=O)NCc1ccccc1)N1C(=O)CN(C)C(=O)c2ccccc21 (centres undefined)	none
COC(=O)CSc1nnc(-c2sc3cc(OC)ccc3c2Cl)n1C	CYP2C19 inhib 56
CCOC(=O)N1CCC(NS(=O)(=O)c2ccc3c(c2)oc(=O)n3C)CC1	none
CNC(=O)c1ccc(N(Cc2ccccc2)S(C)(=O)=O)cc1	CYP2C19 inhib 52.2
COC(=O)C(NC(=O)c1ccccc1Cl)(Nc1ncc(S(=O)(=O)c2ccc([N+](=O)[O-])cc2)s1)C(F)(F)F (centres undefined)	CYP2C9 inh 86.7, Cav32 inh -8.55
CC(C)Nc1oc(Cc2cccc3ccccc23)nc1C#N	CYP2C19 inhib 99, CYP2C9 inh 56
Cc1ccc(C)c(C(C)NC(=O)C2C3CCC(O3)C2C(=O)O)c1 (centres undefined)	none (no result: PTK2B oligo ant)
O=C(NCCc1cccs1)C1CC(c2c(Cl)cccc2Cl)=NO1 (centres undefined)	CYP2C19 inhib 60, CYP2C9 act 2.2 (no result: PTK2B oligo ant)
CCOC(=O)CNC(=O)CSc1nc2ncc(Br)cc2[nH]1	CYP2C9 inh 64
COc1ccc(CNc2nc(SCC(=O)NCc3ccco3)nc3ccccc23)cc1	none (no result: CYP2C19 activ, CYP2C19 inhib, CYP2C9 inh, CYP2C9 act)
O=C(Nc1cc(C(F)(F)F)ccc1N1CCCC1)c1cccnc1	none
Cc1ccc(C)c(N2CCN(C(=O)CN(C)S(=O)(=O)c3cnc[nH]3)CC2)c1	CYP2C19 inhib 92, CYP2C9 inh 100
O=C(Cc1ccc(F)cc1)NCCc1ccccc1	CYP2C19 inhib 68, CYP2C9 inh 50
CCOC(=O)c1c(N2C(=O)C3CC(C)=C(C)CC3C2=O)sc(C)c1C (centres undefined)	none
ClC(Br)=C(n1cnc2ccccc21)n1cnc2ccccc21	CYP2C19 inhib 75.2, CYP2C9 inh 88.1 (no result: Cav32 inh)
COC(=O)c1ccc(N2CCOCC2)c(F)c1	none
Cc1cc(C)n(-c2ccc(C(=O)Nc3ccc4c(c3)OCCO4)cc2)n1	CYP2C19 inhib 50.0
CC1(C)CC(=O)C=C(NCC(=O)O)C1	none
CCNc1nc(NCC)n2c(SCc3ccc(F)cc3)nnc2n1	CYP2C19 inhib 96
Cc1nnc(SCC(=O)NCc2cccs2)n1-c1ccccc1	none
C=CCOC(=O)C1=C(C)NC(C)=C(C(=O)OCC=C)C1/C=C/c1ccccc1	none (no result: CYP2C19 activ, CYP2C19 inhib, CYP2C9 inh, CYP2C9 act)
CCOC(=O)C1=CN(c2cccc(F)c2)C=C(C(=O)OCC)C1c1cc(OC)c(O)c([N+](=O)[O-])c1	CYP2C9 inh 57
Cc1ccc2c(c1)CCCN2C(=O)c1ccc2c(c1)OCO2	CYP2C19 inhib 90
Cc1ccc(CN(c2ccc(C(=O)NCc3cccnc3)cc2)S(C)(=O)=O)cc1	CYP2C19 inhib 93.4, CYP2C9 inh 93.5
Cc1ccc2c(c1)N(CCC(=O)NCc1ccco1)C(=O)CO2	none
